# Assay results from article PMC8384837, “Expanding the binding specificity for RNA recognition by a PUF domain”.
# Substitutions are numbered along the chain they refer to.
# Tests used:
# Assay in all cases: yeast three-hybrid, YBZ-1, SC-Leu-His + 0.5 mM 3-AT, 4 days
# Details in all cases: tags: N-Gal4 AD-HA kept; label: inside an RPR1-promoter hybrid RNA with tandem MS2 sites; ssRNA
# [1] = target: T1, PUM1 PUF domain R6-CHC (Homo sapiens, UniProt Q14671 828-1176, N1043C;Y1044H;Q1047C)
# T1 sequence: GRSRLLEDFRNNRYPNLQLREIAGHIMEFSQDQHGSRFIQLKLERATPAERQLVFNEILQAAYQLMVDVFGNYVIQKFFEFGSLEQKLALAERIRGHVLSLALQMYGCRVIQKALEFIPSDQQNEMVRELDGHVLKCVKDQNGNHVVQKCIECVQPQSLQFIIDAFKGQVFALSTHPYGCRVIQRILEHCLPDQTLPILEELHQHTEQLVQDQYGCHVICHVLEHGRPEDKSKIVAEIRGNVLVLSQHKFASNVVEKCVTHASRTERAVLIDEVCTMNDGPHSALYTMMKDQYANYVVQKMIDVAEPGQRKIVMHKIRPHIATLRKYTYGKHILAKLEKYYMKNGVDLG
# How it was run: (§1)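 The interaction score is the log change in how often each variant appears, from input to selection. Frequencies came from PCR-amplified, Illumina-sequenced repeat regions of Pumilio-1 PUF domain libraries grown in strain YBZ-1 (LexA–MS2 coat fusion, HIS3 reporter) alongside matching RNA elements. Input plates were SC-Leu and selection plates were SC-Leu-His + 0.5 mM 3-AT, each for four days, and the log2 calculation used a pseudocount of 1 where a variant was absent.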
# [2] = target: PUM1 PUF domain R8-KWA (Homo sapiens, UniProt Q14671 828-1176, N1122K;Y1123W;Q1126A)
# How it was run: as §1
# [3] = target: PUM1 PUF domain R7-RRI (Homo sapiens, UniProt Q14671 828-1176, S1079R;N1080R;E1083I)
# How it was run: as §1
# [4] = target: T2, PUM1 PUF domain R6-CYI (Homo sapiens, UniProt Q14671 828-1176, N1043C;Q1047I)
# T2 sequence: T1 sequence with H217Y, C220I
# How it was run: as §1
# [5] = target: PUM1 PUF domain R5-QLR (Homo sapiens, UniProt Q14671 828-1176, C1007Q;R1008L;Q1011R)
# How it was run: as §1
# [6] = target: PUM1 PUF domain R3-DAK (Homo sapiens, UniProt Q14671 828-1176, C935D;R936A;Q939K)
# How it was run: as §1
# [7] = target: PUM1 PUF domain R2-AFW (Homo sapiens, UniProt Q14671 828-1176, N899A;Y900F;Q903W)
# How it was run: as §1
# [8] = target: PUM1 PUF domain R1-KGR (Homo sapiens, UniProt Q14671 828-1176, S863K;R864G;Q867R)
# How it was run: as §1
# [9] = target: PUM1 PUF domain R5-DFV (Homo sapiens, UniProt Q14671 828-1176, C1007D;R1008F;Q1011V)
# How it was run: as §1
# Chain of PUM1 PUF domain R1-KGR (Q14671 828-1176 S863K/R864G/Q867R): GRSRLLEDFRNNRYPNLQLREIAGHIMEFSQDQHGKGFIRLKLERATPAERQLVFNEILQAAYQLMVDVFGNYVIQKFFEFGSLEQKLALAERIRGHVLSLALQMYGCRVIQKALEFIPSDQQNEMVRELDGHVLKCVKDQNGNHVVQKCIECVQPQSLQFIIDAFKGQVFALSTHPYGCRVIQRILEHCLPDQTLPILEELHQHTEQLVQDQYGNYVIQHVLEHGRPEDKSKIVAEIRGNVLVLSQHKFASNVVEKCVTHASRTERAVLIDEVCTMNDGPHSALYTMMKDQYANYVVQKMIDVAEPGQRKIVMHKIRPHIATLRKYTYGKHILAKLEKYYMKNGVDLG
# Chain of PUM1 PUF domain R5-DFV (Q14671 828-1176 C1007D/R1008F/Q1011V): as the sequence (Q14671 828-1176 S863K/R864G/Q867R) above, with K36S, G37R, R40Q, C180D, R181F, Q184V counted along it
sequence,measurement,setting,value
GGCUAGAACUAGUGGAUCCCCCGGCGCCCGGCGGCUCGAGCCCGGGUAAGUGUAAAUAGUCUGCAUGCCGCCGGGCGCCAUGCCUGCAGGUCGACUCUAGAAAACAUG,binding signal,[1],3.57 log2 enrichment (interaction score)
same,binding signal,[2],2.67 log2 enrichment (interaction score)
GGCUAGAACUAGUGGAUCCCCCGGCGCCCGGCGGCUCGAGCCCGGGUAAGUCUAAAUAGUCUGCAUGCCGCCGGGCGCCAUGCCUGCAGGUCGACUCUAGAAAACAUG,binding signal,[3],5.69 log2 enrichment (interaction score)
GGCUAGAACUAGUGGAUCCCCCGGCGCCCGGCGGCUCGAGCCCGGGUAAGUGAAAAUAGUCUGCAUGCCGCCGGGCGCCAUGCCUGCAGGUCGACUCUAGAAAACAUG,binding signal,[4],5.81 log2 enrichment (interaction score)
GGCUAGAACUAGUGGAUCCCCCGGCGCCCGGCGGCUCGAGCCCGGGUAAGUGUUAAUAGUCUGCAUGCCGCCGGGCGCCAUGCCUGCAGGUCGACUCUAGAAAACAUG,binding signal,[5],0.88 log2 enrichment (interaction score)
GGCUAGAACUAGUGGAUCCCCCGGCGCCCGGCGGCUCGAGCCCGGGUAAGUGUCAAUAGUCUGCAUGCCGCCGGGCGCCAUGCCUGCAGGUCGACUCUAGAAAACAUG,binding signal,[5],6.43 log2 enrichment (interaction score)
GGCUAGAACUAGUGGAUCCCCCGGCGCCCGGCGGCUCGAGCCCGGGUAAGUGUAAUUAGUCUGCAUGCCGCCGGGCGCCAUGCCUGCAGGUCGACUCUAGAAAACAUG,binding signal,[6],3.6 log2 enrichment (interaction score)
GGCUAGAACUAGUGGAUCCCCCGGCGCCCGGCGGCUCGAGCCCGGGUAAGUGUAAAGAGUCUGCAUGCCGCCGGGCGCCAUGCCUGCAGGUCGACUCUAGAAAACAUG,binding signal,[7],1.14 log2 enrichment (interaction score)
GGCUAGAACUAGUGGAUCCCCCGGCGCCCGGCGGCUCGAGCCCGGGUAAGUGUAAAAAGUCUGCAUGCCGCCGGGCGCCAUGCCUGCAGGUCGACUCUAGAAAACAUG,binding signal,[7],4.3 log2 enrichment (interaction score)
GGCUAGAACUAGUGGAUCCCCCGGCGCCCGGCGGCUCGAGCCCGGGUAAGUGUAAAUUGUCUGCAUGCCGCCGGGCGCCAUGCCUGCAGGUCGACUCUAGAAAACAUG,binding signal,[8],4.34 log2 enrichment (interaction score)
GGCUAGAACUAGUGGAUCCCCCGGCGCCCGGCGGCUCGAGCCCGGGUAAGUGUAAAUCGUCUGCAUGCCGCCGGGCGCCAUGCCUGCAGGUCGACUCUAGAAAACAUG,binding signal,[8],3.57 log2 enrichment (interaction score)
GGCUAGAACUAGUGGAUCCCCCGGCGCCCGGCGGCUCGAGCCCGGGUAAGUGUGAAUAGUCUGCAUGCCGCCGGGCGCCAUGCCUGCAGGUCGACUCUAGAAAACAUG,binding signal,[9],3.55 log2 enrichment (interaction score)
GGCUAGAACUAGUGGAUCCCCCGGCGCCCGGCGGCUCGAGCCCGGGUAAGCGUAAAUAGUCUGCAUGCCGCCGGGCGCCAUGCCUGCAGGUCGACUCUAGAAAACAUG,binding signal,[2],3.8 log2 enrichment (interaction score)
